# C diff growth: blocks growth of Clostridium difficile. Clostridium difficile clinical isolate growth, OD600, 24 h; stronger effect = lower value. growth activity, negative = inhibition, % at 16 µg/mL (by protocol). 86,000 tested, 0.25% active. AID 1259249;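 active = mean growth activity at or below -80% and every replicate also at or below -80%; inconclusive = mean at or below -80% but some replicate above -80%; inactive = mean growth activity above -80%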
# T cruzi growth-1: blocks T. cruzi growth in NIH3T3 culture. T. cruzi beta-gal in NIH3T3, GalScreen luminescence, 90 h. inhibition, % at 8.34 µM. 77,000 tested, 5.9% active. AID 624255;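 active = mean inhibition above about 93%, with at least 55% of replicates each passing it, limit read from the data, passing the limit was not always enough; inconclusive = only one of those two conditions holds; inactive = neither condition holds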
# Pf Dd2 growth: blocks growth of Plasmodium falciparum Dd2 parasites; activity change, % at 10 µM; P. falciparum Dd2 growth, SYBR Green, 72 h; stronger effect = lower value; 94,000 tested, 2.3% active; in the data active = activity change below about -80%; inconclusive = no clear call, values can overlap the other calls
# T cruzi growth-2: blocks T. cruzi growth in NIH3T3 host cells. T. cruzi beta-gal in NIH3T3, GalScreen luminescence, 90 h. inhibition, % at 8.35 µM. 5,600 tested, 72% active. AID 651739. shares compounds with T cruzi growth-1;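 active = mean replicate inhibition above about 95% and at least 55% of replicates individually reaching it, limit read from the data; inconclusive = only one of the two criteria is met; inactive = neither criterion is met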
# T cruzi growth-3: Trypanosoma cruzi proliferation inhibition. shares compounds with T cruzi growth-1. 5,600 tested, 21% active. AID 651740. T. cruzi beta-gal in NIH3T3, GalScreen luminescence, 90 h. inhibition, % at 2.09 µM;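 active = mean inhibition above about 95%, with at least 55% of replicates also reaching it, limit read from the data; inconclusive = meets just one of the two conditions; inactive = meets neither condition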
# 3T3 cytotox: kills mouse NIH/3T3 fibroblasts. shares compounds with T cruzi growth-1. NIH/3T3 viability, CellTiter-Glo ATP luminescence, 90 h. cytotoxicity (signal decrease), % at 8.35 µM. 5,600 tested, 14% active. AID 651742;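 active = mean signal decrease across replicates above about 35% based on untreated-well scatter, with enough replicates individually passing, limit read from the data; inconclusive = no rule stated though some were filed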
# 3T3 cytotox 2: cytotoxicity in mouse NIH/3T3 fibroblasts; NIH/3T3 viability, CellTiter-Glo ATP luminescence, 90 h; 5,600 tested, 56% active; shares compounds with T cruzi growth-1; inhibition, % at 24.9 µM;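 active = mean loss of cell viability signal at or above a set limit, and enough replicates individually reaching it; inconclusive = meets only the mean limit or only the replicate share; inactive = meets neither condition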
# A number is an active result; – = inactive; ? = inconclusive; · = no result shown. Sampled rows, rich in hits. Any-hit rate of the full collection: about 6.7%.
SMILES,C diff growth,T cruzi growth-1,Pf Dd2 growth,T cruzi growth-2,T cruzi growth-3,3T3 cytotox,3T3 cytotox 2
C[C@H](CO)N1C[C@H](C)[C@@H](CN(C)Cc2ccc3c(c2)OCO3)OCCCC[C@H](C)Oc2ccc(NS(C)(=O)=O)cc2C1=O,–,–,–,·,·,·,·
CO[C@@H]1CN(C)C(=O)c2ccc(NC(=O)Nc3ccccc3)cc2OC[C@H](C)N(C(=O)Nc2c(C)noc2C)C[C@H]1C,–,–,–,·,·,·,·
CC(C)(C)S(=O)N1Cc2cc(C(=O)NCc3ccc4c(c3)OCO4)nc(-c3cccc(C#CCC4CCCC4)c3)c2[C@@H]1CCO (stereo partly drawn),–,·,–,·,·,·,·
Cc1ccc(S(=O)(=O)N[C@H]2CC[C@@H](CC(=O)N3CCC(Cc4ccccc4)CC3)O[C@H]2CO)cc1,–,–,–,·,·,·,·
O=C(C1CCC1)N1CCCCN2[C@H](C1)[C@@H](c1ccc(-c3cccc(F)c3)cc1)[C@@H]2CO,–,–,–,·,·,·,·
OC[C@@H]1[C@@H](c2ccc(C#Cc3cccnc3)cc2)[C@@H]2CN(Cc3ccccc3F)CCCCN12,–,112,–,103,98,36,104
C[C@H](CO)N1C[C@H](C)[C@H](CN(C)S(=O)(=O)c2ccc(F)cc2)OCCCC[C@H](C)Oc2ccc(NC(=O)Cc3ccccc3)cc2C1=O,–,–,–,·,·,·,·
C[C@H](CO)N1C[C@H](C)[C@H](CN(C)S(C)(=O)=O)Oc2cc(C#Cc3ccc(F)cc3)ccc2S1(=O)=O,–,115.0,–,103.2,–,–,50.6
CCCC#Cc1ccc([C@@H]2[C@@H](CO)N3CCCCN(S(=O)(=O)Cc4ccccc4)C[C@H]23)cc1,–,–,–,·,·,·,·
N#Cc1cccc(-c2ccc([C@@H]3[C@@H](CO)N4CCCCN(C(=O)Nc5ccccc5)C[C@H]34)cc2)c1,–,–,–,·,·,·,·
CCCC#Cc1ccc([C@H]2[C@@H](CO)N3CCCCN(S(=O)(=O)Cc4ccccc4)C[C@@H]23)cc1,–,–,–,·,·,·,·
C[C@@H]1CN([C@@H](C)CO)C(=O)c2cccc(NC(=O)Nc3ccc4c(c3)OCO4)c2O[C@@H]1CN(C)Cc1ccc(Oc2ccccc2)cc1,–,–,–,·,·,·,·
O=C(Nc1ccc(F)cc1)N1CCCCN2[C@@H](CO)[C@H](c3ccc(C#Cc4ccccc4)cc3)[C@@H]2C1,–,123,?,99,111,117,105
Cc1cccc(S(=O)(=O)N2CCCCN3[C@H](C2)[C@@H](c2ccc(C#C[C@H](C)O)cc2)[C@@H]3CO)c1,–,101,–,102,–,65,27
CC(C)CC#Cc1ccc2c(c1)O[C@H](CN(C)C(=O)Cc1ccncc1)[C@@H](C)CN([C@H](C)CO)S2(=O)=O,–,?,–,100.7,–,–,–
CCN1[C@@H]2c3ccc(C4=CCCCC4)c(=O)n3C[C@@H]2[C@@H](CO)[C@@H]1C(=O)OC,–,96.9,–,–,–,–,–
CCCN(C)C[C@H]1OCCCC[C@@H](C)Oc2ccc(NS(C)(=O)=O)cc2C(=O)N([C@H](C)CO)C[C@@H]1C,–,–,–,·,·,·,·
C[C@@H]1CCCCO[C@H](CN(C)C(=O)Nc2ccc3c(c2)OCO3)[C@@H](C)CN([C@H](C)CO)C(=O)c2cc(NC(=O)Nc3ccc(C(F)(F)F)cc3)ccc2O1,–,–,–,·,·,·,·
COc1ccc(-c2ccc3c(c2)[C@@H]2[C@@H](CCN2S(=O)(=O)C2=NC(C)C=N2)[C@H](CO)N3C)cc1 (stereo partly drawn),–,–,–,·,·,·,·
COc1ccc(CNC(=O)C[C@@H]2C=C[C@H](NS(=O)(=O)c3cccc(OC)c3)[C@@H](CO)O2)cc1,–,·,·,·,·,·,·
Cc1ccc(S(=O)(=O)Nc2ccc3c(c2)C(=O)N([C@H](C)CO)C[C@@H](C)[C@H](CN(C)C(=O)Nc2ccc(C(F)(F)F)cc2)OCCCC[C@@H](C)O3)cc1,–,–,–,·,·,·,·
Cc1ccc(-c2ccc([C@@H]3[C@H](CO)N4C(=O)CN(C(=O)Nc5ccc(F)cc5)C[C@@H]34)cc2)cc1,–,·,–,·,·,·,·
C[C@@H]1CN([C@H](C)CO)S(=O)(=O)c2ccc(C3=CCCC3)cc2O[C@H]1CN(C)C(=O)C1CCCCC1,–,–,–,·,·,·,·
C[C@@H]1CN([C@H](C)CO)S(=O)(=O)c2ccc(C3=CCCC3)cc2O[C@@H]1CN(C)Cc1cccc(C(=O)O)c1,–,–,–,·,·,·,·
COc1ccccc1-c1ccc2c(c1)[C@H]1[C@H](CCN1C(=O)C1CCCCC1)[C@@H](CO)N2,–,–,–,·,·,·,·
SMILES,C diff growth,T cruzi growth-1,Pf Dd2 growth,T cruzi growth-2,T cruzi growth-3,3T3 cytotox,3T3 cytotox 2
COc1ccc(C#Cc2ccc([C@H]3[C@H]4CN(Cc5ccncc5)CCCCN4[C@H]3CO)cc2)cc1,–,–,–,·,·,·,·
C[C@@H]1CN([C@@H](C)CO)C(=O)c2cccc(NS(C)(=O)=O)c2O[C@H]1CN(C)Cc1ccc(-c2ccccc2)cc1,–,–,–,·,·,·,·
C[C@H]1CN([C@@H](C)CO)C(=O)c2cccc(NC(=O)c3ccc(-c4nccs4)cc3)c2O[C@H]1CN(C)Cc1ccc(C(=O)Nc2ccccc2N)cc1,–,98,-91,102,101,–,56
C[C@H](CO)N1C[C@H](C)[C@@H](CN(C)C(=O)Nc2cccc(Cl)c2Cl)OCc2ccccc2-c2c(n(C)c3ccccc23)C1=O,–,·,–,·,·,·,·
Cc1ccccc1S(=O)(=O)N1CCCCN2[C@H](CO)[C@@H](c3ccc(-c4ccccc4)cc3)[C@@H]2C1,–,102,–,98,–,36,45
Cn1cnc(CCNC(=O)C[C@@H]2CC[C@@H]3[C@H](COC[C@@H](O)CN3C(=O)Nc3ccc(C(F)(F)F)cc3)O2)c1,–,–,–,·,·,·,·
Cc1noc(C)c1S(=O)(=O)Nc1ccc2c(c1)CC(=O)N([C@H](C)CO)C[C@H](C)[C@@H](CN(C)S(=O)(=O)c1ccc(F)cc1)O2,–,–,–,·,·,·,·
C[C@@H]1CCCCO[C@@H](CN(C)S(=O)(=O)c2cccs2)[C@@H](C)CN([C@H](C)CO)C(=O)c2cc(NC(=O)Cc3ccccc3)ccc2O1,–,–,–,·,·,·,·
CN1C(=O)c2cc(NC(=O)c3ccc(F)c(F)c3)ccc2OC[C@@H]2O[C@@H](CC(=O)N[C@@H]3CCN(Cc4ccccc4)C3)CC[C@H]21,–,101,·,108,–,–,–
COc1ccccc1S(=O)(=O)N1C[C@@H]2N[C@H](C1)C2c1ccc(-c2ccccc2C)cc1 (stereo partly drawn),–,·,–,·,·,·,·
Cc1ccc(S(=O)(=O)Nc2ccc3c(c2)C(=O)N([C@@H](C)CO)C[C@@H](C)[C@H](CN(C)S(=O)(=O)c2ccc(Cl)cc2)OCCCC[C@@H](C)O3)cc1,–,120,–,101,100,–,–

# Screening results (PubChem BioAssay)
